# The campaign covered roughly 310,000 compounds. About 14,000 (4.5%) showed an effect of 50% or more. The effect is printed as a negative number. Only a selection was taken, and strong results are over-represented in it overall.
# Target: human ether-à-go-go-related gene (hERG) potassium channel (human, UniProt Q12809)
# Assay: primary screen, population patch clamp on CHO cells stably expressing hERG; higher = less effect of the substance
# 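Further: peak tail current of the secondary pulse compared with the same well before compound.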
# Sequence of human ether-à-go-go-related gene (hERG) potassium channel (Q12809 whole entry, looked up): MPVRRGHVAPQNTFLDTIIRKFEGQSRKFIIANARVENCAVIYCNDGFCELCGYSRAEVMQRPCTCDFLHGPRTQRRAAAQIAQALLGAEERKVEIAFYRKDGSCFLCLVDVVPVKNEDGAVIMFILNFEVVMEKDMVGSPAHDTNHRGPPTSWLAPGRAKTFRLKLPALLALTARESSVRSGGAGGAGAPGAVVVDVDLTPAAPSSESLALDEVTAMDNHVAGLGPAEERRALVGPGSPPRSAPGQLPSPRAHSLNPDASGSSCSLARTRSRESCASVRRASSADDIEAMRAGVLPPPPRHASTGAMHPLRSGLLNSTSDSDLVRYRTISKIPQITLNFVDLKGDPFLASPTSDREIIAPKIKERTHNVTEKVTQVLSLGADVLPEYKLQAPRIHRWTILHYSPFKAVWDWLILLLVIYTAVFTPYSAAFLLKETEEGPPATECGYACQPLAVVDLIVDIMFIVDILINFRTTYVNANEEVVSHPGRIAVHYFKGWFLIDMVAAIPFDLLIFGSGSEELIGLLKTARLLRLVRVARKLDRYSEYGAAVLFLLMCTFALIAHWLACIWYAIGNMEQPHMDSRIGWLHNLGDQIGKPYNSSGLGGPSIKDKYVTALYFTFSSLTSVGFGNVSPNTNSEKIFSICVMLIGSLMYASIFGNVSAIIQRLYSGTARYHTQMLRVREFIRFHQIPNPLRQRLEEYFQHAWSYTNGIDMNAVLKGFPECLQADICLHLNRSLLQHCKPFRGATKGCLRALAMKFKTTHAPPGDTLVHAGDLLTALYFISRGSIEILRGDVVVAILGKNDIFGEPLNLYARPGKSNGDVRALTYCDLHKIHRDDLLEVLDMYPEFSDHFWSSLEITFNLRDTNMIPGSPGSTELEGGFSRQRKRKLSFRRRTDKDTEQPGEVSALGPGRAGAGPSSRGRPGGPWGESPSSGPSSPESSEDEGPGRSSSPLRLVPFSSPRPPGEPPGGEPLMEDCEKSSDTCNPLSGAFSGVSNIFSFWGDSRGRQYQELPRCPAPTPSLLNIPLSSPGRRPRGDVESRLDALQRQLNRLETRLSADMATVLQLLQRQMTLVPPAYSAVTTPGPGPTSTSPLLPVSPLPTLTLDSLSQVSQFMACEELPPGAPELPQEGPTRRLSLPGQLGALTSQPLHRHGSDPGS
row,Structure (SMILES),"hERG current change (%, negative = inhibition) at 10uM [%]"
1,CCCCn1c(N)c(N(CCC(C)C)C(=O)c2cc(Cl)nc3ccccc23)c(=O)[nH]c1=O,15.2
2,O=C(N/C(=C\c1ccc(Br)cc1)C(=O)N1CCOCC1)c1ccc(Br)o1,-67.1
3,O=C(Nc1nccs1)c1ccc(Br)cc1,12.1
4,Cn1c(SCc2cccnc2)nc2c(c1=O)SCC2,7.48
5,COCc1ccc(CN2CCC(n3nccc3NC(=O)CCOc3ccccc3)CC2)o1,-0.748
6,COc1cccc(CNC(=O)CCCc2nnc3n(C)c(=O)c4sccc4n23)c1,-22.2
7,O=C(O)/C(=C/c1cccnc1)NC(=O)c1ccccc1,20.3
8,CC(C)C[C@@H](N)c1nnc(SCC(=O)c2ccc(Cl)cc2)o1.Cl,-37.1
9,CN(Cc1cnccn1)C(=O)C1CCC(=O)N(CCc2ccc(Cl)cc2)C1 (stereo not shown),-67.9
10,CC1=C/C(=C\C=C(C#N)C#N)N(C)c2ccccc21,9.34
11,COc1ccc(CNC(=O)COC(=O)c2cc(-c3ccc(Cl)s3)nc3ccccc23)cc1,1.05
12,COc1ccc(CCNC(=O)C2CC2)cc1OC,-18.3
13,COC(=O)c1ccc(/C=N/N2CCN(Cc3ccccc3Cl)CC2)cc1,5.88
14,COc1ccc(CCNC(=O)C2CCN(S(=O)(=O)c3cnc[nH]3)CC2)cc1OC,13.7
15,COCCNc1c2c(nc3c(-c4ccccc4)c(C)nn13)CCCC2,-1.34
16,Cc1ccc2oc(=O)cc(CN3CCC(C)CC3)c2c1,10.8
17,CCOC(=O)C(CCCOc1cccc(OC)c1)C(=O)OCC,-14.9
18,O=C(NCCC1=CCCCC1)c1ccc(F)cc1,-9.04
19,O=C(NNC(=O)c1csc(N2CCOCC2)n1)c1ccc(=O)[nH]c1,6.26
20,COC(=O)c1ccncc1C(=O)Nc1ccc(Oc2ncc(C(F)(F)F)cc2Cl)cc1,-5.09

row,Structure (SMILES),"hERG current change (%, negative = inhibition) at 10uM [%]"
1,O=C(/C=C\c1ccc2c(c1)OCO2)CC1(O)C(=O)Nc2ccccc21 (stereo not shown),-0.111
2,O=C(CCc1nc2ccccc2c(=O)[nH]1)Nc1cc(C(F)(F)F)ccc1N1CCOCC1,-35.3
3,CN=C1S/C(=C\c2cn(CC(=O)OC)c3ccccc23)C(=O)N1C,7.11
4,Cc1ccc(-c2cc(-c3ccc(C)cc3)[n+](-c3ccc(C(=O)O)cc3)c(-c3ccc(C)cc3)c2)cc1.[O-][Cl+3]([O-])([O-])[O-],26.5
5,CC(C)(O)C#Cc1ccc(C(=O)N2CCN(c3ccc([N+](=O)[O-])cc3)CC2)cc1,-70.4
6,CN1CCN(C(=O)C2=C[C@H](C3CC3)C[C@H](OCc3ccc(CO)cc3)O2)CC1,-1.42
7,Cc1cc(N2CCCCC2)nc2ccc(NC(=O)c3ccc(Br)o3)cc12,-52.9
8,CCOC(=O)c1[nH]c2ccc(F)cc2c1NC(=O)CN1CCN(C/C=C/c2ccccc2)CC1,-80.7
9,COc1ccc(CCNCc2c(-c3ccccc3)n(C)c3ccccc23)cc1.O=C(O)C(=O)O,-52.3
10,CCn1c(-c2cccs2)nc2ccccc21,-11.4
11,COc1cccc(CC2(CO)CCCN(Cc3nc(-c4cccs4)oc3C)C2)c1 (stereo not shown),-64.5
12,O=C(CN1CCN(S(=O)(=O)c2ccc(F)c(F)c2)CC1)Nc1ccccc1C(=O)NC1CC1,-72.3
13,Cc1ccc(N(C(=O)C2CCCO2)C2C=CS(=O)(=O)C2)cc1Cl (stereo not shown),-4.44
14,Cc1ccc(-c2nnc(CCC(=O)NCC3C4CC5CC(C4)CC3C5)o2)s1 (stereo not shown),-6.1
15,O=C(Nc1ccc2ncccc2c1)c1cc(Cl)ccc1Cl,12.6
16,COc1cccc(CN(C)C(=O)c2ccccc2Sc2ccccc2C#N)c1,-13.4
17,COc1ccc(C(=O)N2CCCC(Nc3ccc(C)c(C)c3)C2)c(OC)n1 (stereo not shown),-17.7
18,CCOc1ccc(N2C(=O)CC(N3CCc4ccccc43)C2=O)cc1 (stereo not shown),-3.24
19,COc1cc(C)nc(N2CCCC(C(=O)Nc3cccc(Cl)c3C)C2)n1 (stereo not shown),0.916
20,Cc1ccc(/C=N/NC(=O)CSc2nnc(-c3ccc(Cl)cc3)n2-c2ccccc2)o1,-39.5

row,Structure (SMILES),"hERG current change (%, negative = inhibition) at 10uM [%]"
1,CCN1CCN(S(=O)(=O)c2cccc3nsnc23)CC1,-5.57
2,N#Cc1ccc(CN2CCN(C(=O)Cn3nc(C(N)=O)c4ccccc4c3=O)CC2)cc1,-70
3,COc1ccc(CNC2CC(=O)N(C)C2=O)cc1 (stereo not shown),13.6
4,N#Cc1cccc(NC(=O)COC(=O)CCc2ccc(S(=O)(=O)N3CCOCC3)cc2)c1,-60.1
5,CCn1c(SCC(=O)c2cccs2)nnc1-c1ccco1,-2.68
6,COc1ccc2c(c1)c(C(=O)N/N=C/c1ccc(O)c(O)c1)c(C)n2C,9.18
7,CCOC(=O)c1ccc(COC(=O)c2cc3ccccc3oc2=O)o1,-48.6
8,Cc1ccc(Cn2nnc3c(=O)[nH]c(C4CCN(S(=O)(=O)c5ccc(F)cc5)CC4)nc32)cc1,6.62
9,O=C(c1cccc(Br)c1)N1CCN(C2=NS(=O)(=O)c3ccccc32)CC1,-65.8
10,O=C(NC1CCSc2ccccc21)c1cc([N+](=O)[O-])ccc1N1CCOCC1 (stereo not shown),-57.8
11,CC(=O)CCc1ccc(OCCCCn2cncn2)cc1,-4.29
12,COc1ccc2sc(-c3ccccc3OC)c(-c3ccc4c(c3)OCCO4)c2c1,17.2
13,COCCn1c(N)c(Sc2ccc([N+](=O)[O-])cc2)c(=O)[nH]c1=O,-46.5
14,COc1ccc(C(=O)NCC(=O)NCC(=O)OCC(=O)c2ccc(Br)cc2)cc1,15.3
15,O=C(O)CCCSc1nccn1-c1ccccc1,22.3
16,CCOC(=O)c1cc(-c2ccccc2)nn1CC1CC(c2cccc([N+](=O)[O-])c2)=NO1 (stereo not shown),-24.2
17,CCn1ncc(/C=C2/SC(=S)NC2=O)c1C,23.6
18,O=C(O)c1nccnc1C(=O)Nc1ccc(Cl)cn1,17.6
